Among all 370,000 compounds or so, about 3,300 (0.89%) were called active. The list comes from a sample in which actives are over-represented; it also holds similar structures and randomly drawn compounds. A number with no mark means an inactive call.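 Rule for the calls: active = activation above the mean of all tested compounds plus 3 SD, computed per campaign excluding outliers beyond control limits (cut at about 13% in these data); inactive = the rest.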

Results on 22 compounds are retold here after PubChem BioAssay AID652039 (The Scripps Research Institute Molecular Screening Center, 2013).

The target in the experiment is Kallikrein-7 (Homo sapiens) (UniProt P49862). Nature of the experiment: proKLK7 zymogen activators, primary screen, biochemical, fluorescence intensity (AID 652039). The following applies: purified proKLK7, EDANS-DABCYL substrate fluorescence; at 7 µM; stronger effect = higher value; 100% is mature enzyme control, 0% vehicle.
Chain of Kallikrein-7 (Homo sapiens) (P49862 whole entry, looked up): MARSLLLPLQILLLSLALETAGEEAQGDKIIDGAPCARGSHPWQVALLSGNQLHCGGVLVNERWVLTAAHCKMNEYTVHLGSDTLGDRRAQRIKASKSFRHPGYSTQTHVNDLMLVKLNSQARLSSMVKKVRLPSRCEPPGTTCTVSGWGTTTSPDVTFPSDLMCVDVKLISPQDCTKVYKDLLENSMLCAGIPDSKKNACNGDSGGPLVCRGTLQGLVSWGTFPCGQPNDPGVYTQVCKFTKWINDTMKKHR
With `CC(=O)N1CCN(Cc2cc(=O)oc3cc(C)ccc23)CC1`, the activation is 0.22%.

Turning to `COC(=O)[C@]12C[C@H](CC(=O)N3CCOCC3)C(=O)N(Cc3ccc(Cl)cc3Cl)C1=C[C@H](C(C)C)O[C@@H]2C1CC1`, the activation is 0.16%.

For `COCC(=O)N[C@@H]1C[C@@H]2O[C@@H](CO)CC[C@@H]2O[C@@H]1CCc1ccc(-c2ccccc2)cc1`, the activation is -0.04%.

Regarding `COc1cc(C(=O)N2C(=O)c3cccc(N)c3C2=O)cc(OC)c1OC`, the activation is 50.3% (active).

`CC(C)(C)OC(=O)NCc1cc(F)ccc1/C=C/S(=O)(=O)NCCc1ccccc1`: the activation was 0.29%.

Regarding `CCOC(=O)c1cc2c(=O)n3ccccc3nc2n(CC(C)C)c1=NC(=O)c1c(-c2c(F)cccc2Cl)noc1C`, the activation is 0.37%.

Take `COc1ccc(C2=CC(c3cccc(OC)c3)n3nnnc3N2)cc1` (configuration not stated): the activation is 42.3% (active).

`CCC(=O)Nc1ccc2c(c1)C(=O)N(C)[C@H]1CC[C@H](CC(=O)NCCOC)O[C@@H]1CO2`: the activation is -0.03%.

As for `CN(CC(=O)NCCc1ccccn1)S(=O)(=O)c1ccc(Cl)cc1`, the activation is 0.31%.

As for `O=C(NC1CCCCN(Cc2ccc(Cl)cc2)C1=O)c1ccc(Br)cc1` (configuration not stated), the activation is -0.15%.

As for `Cc1ccccc1Cn1nc(C)c(NC(=O)C(F)(F)F)c1C`, the activation was -0.19%.

For `COC(=O)C1CN(CC(C)C)CCS(=O)(=O)N1Cc1ccc(C)cc1` (configuration not stated), the activation was -0.1%.

In the case of `COc1ccc(C(=O)OCCN(C)C2CN(Cc3cn(Cc4cccc(C)c4)nn3)S(=O)(=O)C2)cc1OC` (configuration not stated), the activation is 0%.

Regarding `CCc1nn(CC(=O)N2CCN(CC)CC2)c(=O)c2cccn12`, the activation is -0.55%.

On to `N#Cc1cnn2cc(CCN3CCOCC3)c(-c3ccc(F)cc3)nc12`, for which the activation is 11.7%.

As for `COC(=O)c1cnn2c(C(F)(F)F)cc(-c3ccco3)nc12`, the activation is 23.1% (active).

With `CC(C)N1C(=O)c2ccccc2NC(=O)C1C(=O)NCc1cccs1` (configuration not stated), the activation was 0%.

Regarding `CCOCCCNC(=S)Nc1ccc2nc(N3CCN(CC)CC3)cc(C)c2c1`, the activation was 2.27%.

With `COC(=O)C1=C(C)N(C)C(=S)NC1c1cc(OC)ccc1OC` (configuration not stated), the activation is 0.24%.

For the compound `CCOC(=O)C1=C(C)OC(N)=C(C#N)C1c1cncc(-c2ccc(F)cc2)c1` (configuration not stated), the activation was 0.49%.

As for `O=c1c(-c2ccccc2)coc2c(CN3CCOCC3)c(O)ccc12`, the activation is 45.3% (active).

For the compound `COc1ccc(N2CCN(CCNS(=O)(=O)c3ccc(C(C)(C)C)cc3)CC2)cc1`, the activation was 0.49%.
